Each structure is given as a SMILES string. Hit rate of the full screen: of about 5,400 compounds, about 190 (3.5%) showed an effect of 50% or more. Shown is part of a subset that was picked to be rich in strong results.

The subject of the experiment is Vero-E6. The experiment is described as follows: primary screen, phospholipidosis by LipidTOX staining; higher = more effect of the substance. As to conditions: 10 µM. The protocol:
To measure drug-induced PLD in Vero-E6 cells, we used the HCS LipidTOX Red Phospholipidosis Detection Reagent (Invitrogen, #H34351), which is non-toxic to cell growth and remains well retained after aldehyde fixation. In this setup, compounds (at 10 μM concentration) and controls (amiodarone: 10 μM concentration; DMSO: 0.1 v/v %) were added to clear-bottom, 384-well plates (PhenoPlate 384-well, black, optically clear flat bottom, tissue-culture treated, Revvity #6057302) using the Echo Liquid Handler (Labcyte).
Take `CN(CCc1ccc(Cl)c(Cl)c1)CCN1CCCC1`: the result_ITMP was determined as 51.3%.

On to `C[N@+]1(CC2CC2)CC[C@]23c4c5ccc(O)c4O[C@H]2C(=O)CC[C@@]3(O)[C@H]1C5`, for which the result_ITMP is reported as 0.23%.

In the case of `C#C[C@]1(O)CC[C@H]2[C@@H]3CCC4=CC(=O)CC[C@]4(C)[C@H]3CC[C@@]21C`, the result_ITMP is -7.32%.

`CC(=O)OC[C@]12CCC(C)=C[C@H]1O[C@@H]1[C@H](O)[C@@H](OC(C)=O)[C@@]2(C)[C@]12CO2`: the result_ITMP is recorded as -25.8%.

Regarding `CCN1C[C@]2(COC(=O)c3ccccc3N3C(=O)C[C@H](C)C3=O)CC[C@H](OC)[C@@]34[C@@H]5C[C@H]6[C@H](OC)[C@@H]5[C@](O)(C[C@@H]6OC)[C@@](O)([C@@H](OC)[C@H]23)[C@@H]14`, the result_ITMP amounted to 0.37%.

For the compound `C[C@H]1CCC/C=C/[C@@H]2C[C@H](O)C[C@H]2[C@H](O)/C=C/C(=O)O1`, the result_ITMP is recorded as -2.38%.

`C=CC[C@]1(O)CC[C@H]2[C@@H]3CCC4=CCCC[C@@H]4[C@H]3CC[C@@]21C`: the result_ITMP is on record as 0.46%.

In the case of `C[C@@H]1CN([C@H]2CC[C@](C#N)(c3ccc(F)cc3)CC2)CC[C@]1(C(=O)O)c1ccccc1`, the result_ITMP turned out to be -9.01%.

Take `Oc1ccc2c3c1O[C@H]1c4[nH]c5ccccc5c4C[C@@]4(O)[C@@H](C2)N(CC2CC2)CC[C@]314`: the result_ITMP is listed as 37.4%.

On to `CN1C[C@H](CNC(=O)OCc2ccccc2)C[C@@H]2c3cccc4c3c(cn4C)C[C@H]21`, for which the result_ITMP was found to be 61.8%.

As to `COC(=O)C[C@](O)(CCC(C)(C)O)C(=O)O[C@@H]1C(OC)=C[C@]23CCCN2CCc2cc4c(cc2[C@H]13)OCO4`, the result_ITMP was -10.1%.

On to `CN1[C@@H]2CC[C@H]1C[C@@H](OC(=O)c1cc(Cl)cc(Cl)c1)C2`, for which the result_ITMP is 9.65%.

On to `CCCOC(C(=O)OC1CCN(C)CC1)(c1ccccc1)c1ccccc1`, for which the result_ITMP worked out at 63.8%.

For the compound `COc1cc2c(cc1OC)[C@@]13CCN4CC5=CCO[C@H]6CC(=O)N2[C@H]1[C@H]6[C@H]5C[C@H]43`, the result_ITMP was found to be 1.12%.

Consider `Cc1onc(O)c1C[C@H](N)C(=O)O` [R4A_0004356_001 / SPE_K92493880], for which the result_ITMP was -0.72%.

Values taken from article PMC13083723 (Patterns, 2026).
